Compound activity as filed in PubChem BioAssay.
Hits are enriched below; roughly 19% of the tested compounds scored in any of these assays.
HT1080 IDH1KD tx: kills HT-1080 cells with IDH1 knockdown; HT-1080 IDH1 knockdown viability, ATP luminescence, 48 h; Potency, µM (series often up to 46.1 µM), for the others: top-dose activity, negative = toxicity, most hits filed as cytotoxic; 2% of 360,000 active; AID 686971;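 note: 0% = DMSO wells and -100% = cell-free medium wells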
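CellTiter-Glo luminescence after 48 h compound exposure at 37 degrees C of IDH1-knockdown HT-1080 cells in 5% FBS RPMI. %Activity scaled between DMSO wells and cell-free media wells, with curves fitted and assigned curve classes.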
KB-V1 MDR tox: kills drug-selected multidrug resistant KB-V1 cells | KB-V1 MDR cells viability, CellTiter-Glo, 72 h | Potency, µM (titrated, usually from 46.1 µM), usual class: cytotoxic | 3.4% of 400,000 active | AID 1347076; note: nearly all actives have a fitted effect of over 60% in size
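Following 72 h at 37 degrees C with compound, KB-V1 cell viability was read by CellTiter-Glo luminescence, medium being phenol-red-free DMEM plus 10% FBS; concentration-response parameters came from normalized, curve-fitted qHTS data.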
DT40 TDP1 no CPT: qHTS for Inhibitors of human tyrosyl-DNA phosphodiesterase 1 (TDP1): qHTS in cells in absence of CPT; DT40 Tdp1-/- hTDP1 cells, no CPT, ATP luminescence, 48 h; Potency, µM (doses to about 46.2 µM), inactives show at the highest dose activity change, negative = growth inhibition, actives largely listed as inhibitors; 15% of 420,000 active; AID 686978, 2013; note: nearly all actives have a fitted effect of over 55% in size
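Chicken DT40 Tdp1-/- cells complemented with human TDP1, screened without camptothecin (DMSO vehicle only), 400 cells/well. Compounds pin-transferred, cells incubated at 37 °C for at least 48 hr. Growth read as ATP-dependent luminescence (CellTiter-Glo, 30 min at RT).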
HT1080-NT tox: kills 2HG-producing HT-1080-NT fibrosarcoma cells; HT-1080-NT fibrosarcoma viability, CellTiter-Glo ATP luminescence, 48 h; Potency, µM (highest dose often 46.1 µM), for inactives: at the top dose activity, negative = less viability, usual class: cytotoxic; 1.6% of 360,000 active;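 note: NT is the 2HG producing partner of a matched IDH1 knockdown line; 0% = DMSO-treated cells and -100% = media-only wells without cells; nearly all actives have a fitted effect of over 55% in size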
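Toxicity toward the 2HG-producing NT line was scored as %Activity, normalised to DMSO and no-cell wells, from CellTiter-Glo luminescence after 48 hours' treatment.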
KB-3-1 tox: kills parental KB-3-1 adenocarcinoma cells; AID 1347075; 1.4% of 400,000 active; Potency, µM (top dose mostly 46.1 µM), hits mostly cytotoxic; KB-3-1 viability, CellTiter-Glo ATP luminescence, 72 h; note: nearly all actives have a fitted effect of over 60% in size
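Cytotoxicity in the drug-sensitive parental line KB-3-1 was scored as loss of CellTiter-Glo luminescence following 72 h incubation with compound. Values come from curve fitting of normalized concentration-response data.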
DT40 TDP1 CPT: DT40-hTDP1 cell growth loss with CPT; chicken DT40 Tdp1-/-;hTDP1 cells + 20 nM CPT, ATP luminescence, 48 h; Potency, µM (titrated, usually from 46.2 µM), for the others: at the highest dose activity change, negative = growth inhibition, usual class: inhibitors; 12% of 420,000 active; note: nearly all actives have a fitted effect of over 55% in size
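Cell growth measured by CellTiter-Glo luminescence after a minimum 48 h, 37 C compound exposure with 20 nM CPT in Tdp1-knockout DT40 cells stably expressing hTDP1, seeded 400/well; qHTS titration format.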
* hit, by the source's call; i = inactive; u = inconclusive; x = no result given. Calls come from the whole dose curve; as a rule, active = well fitted curve in the direction sought with a large enough effect; inconclusive = small, poorly fitted or top-dose-only effect, or another doubt; inactive = no such curve, though single readings can be large; an effect the other way counts as inactive or inconclusive. Unless noted, % is set by controls: 0 for no effect and ±100 for the full control effect; potency is the fitted concentration of half-maximal effect.

SMILES	HT1080 IDH1KD tx	KB-V1 MDR tox	DT40 TDP1 no CPT	HT1080-NT tox	KB-3-1 tox	DT40 TDP1 CPT
Cc1cc(C)cc(NC(=O)c2ccc([N+](=O)[O-])o2)c1	16.4µM*	13µM*	6.51µM*	u	u	7.31µM*
CCC1CCCCN1C(=O)c1ccc(OC2CCN(C(=O)C3CC3)CC2)cc1 (configuration not stated)	-0.8%	i	u	-1.5%	i	u
CCC(Cc1ccccc1)NC(=O)CN1C(=O)COc2ccc(S(=O)(=O)N3CCCCCC3)cc21 (configuration not stated)	x	i	u	x	i	u
CC(=O)N1CCOc2cc(S(=O)(=O)N3CCN(c4ccccc4)CC3)c(Cl)cc21	-3.3%	i	4.4%	-3.6%	i	5.2%
O=C(CSc1nccn1Cc1ccccc1)NCc1ccco1	x	x	3.3%	x	x	-5.6%
COc1ccc(/C(=N/Nc2ncnc3ccccc23)C(=O)O)cc1	23.1µM*	i	u	23.1µM*	i	20.6µM*
COc1ccc(CNc2ncc(-c3ccccc3)n2C)c2ccccc12	-29.9%	u	u	-1.2%	u	u
CCn1cc(C(=O)O)c(=O)c2cc(F)c(N3CCN(C(=S)NC(=O)c4ccccc4F)CC3)cc21	20.4%	i	14.6µM*	18.2%	i	-20.1%
CC1CCCC(C)N1C(=O)COC(=O)c1c[nH]c2ccccc12 (configuration not stated)	-0.3%	i	3.26µM*	-0.4%	i	-8.1%
CSCCC(c1nnnn1-c1c(C)cccc1C)N1CCN(C/C=C/c2ccccc2)CC1 (configuration not stated)	u	u	18.4µM*	u	u	u
CCSc1ccccc1C(=O)N1CCN(c2ccc([N+](=O)[O-])cc2)CC1	u	u	16.4µM*	-8.8%	u	u
COc1ccc(-c2cccc(C3CC=CC4C3C(=O)N(Cc3ccccc3)C4c3ccc4ccccc4c3)c2)cc1 (configuration not stated)	-6.9%	i	14.6µM*	9.2%	i	18.4µM*
COc1cc(-c2nnc(SCC(=O)N3CCCc4ccccc43)o2)cc(OC)c1OC	x	2.59µM*	23.1µM*	x	i	u
O=C(C[C@H]1C/C=C\C[C@@H](Cc2ccc(F)cc2)C(=O)O[C@@H](c2ccccc2)CNC1=O)NCCO	2.4%	u	u	3.9%	i	-10.6%
NS(=O)(=O)c1ccc(N2CCOCC2)c(C(=O)NCc2ccc3c(c2)OCO3)c1	15.2%	i	u	12.4%	i	u
COc1ccc(NC(=O)c2cccc(OS(=O)(=O)N(C)C)c2)cc1	-13.2%	i	5.17µM*	-12.6%	i	18.4µM*
CCCCn1c(-c2cccnc2)nc2cc3[nH]c(=O)c(C(C)C)nc3cc21	-10.5%	i	14.6µM*	-8.8%	u	18.4µM*
O=C(COC(=O)c1cnc(Cl)c(Cl)c1)NC1CCCC1	-8.6%	i	-22.6%	-4.2%	i	-2.3%
Cc1cccc(Cn2ccc(NC(=O)c3ccc4c(c3)OCO4)n2)c1	1.3%	18.4µM*	-26.5%	-3.8%	i	8.1%
O=C(Nc1nnc(-c2ccc3c(c2)CCCC3)o1)c1c(F)cccc1F	-23.9%	u	-19.0%	-14.5%	i	10.4%
C=C1C=C(C)n2ncc(C(=O)NCCCCCC)c2N1	x	i	u	x	u	-2.2%
COC(=O)/C(=N/Nc1ccc(C)cc1)N1CCCc2ccccc21	-4.0%	u	u	-3.3%	i	11.6µM*
Cc1cc(C)n(CCC(=O)N2CCN(S(=O)(=O)c3ccccc3)CC2)n1	8.9%	i	-6.5%	21.3%	i	6.5%
COC(=O)CC1C2(C)CC34OC5(C)O[C@@]6(C7/C(=C(/OC)C(C)C)C(=O)OC(c8ccoc8)[C@@]7(C)C(OC(=O)C(C)C)C(OC)[C@]6(O5)[C@@]13C)C(OC)[C@]4(OC)C2OC(C)=O (some centres not stated)	x	x	13µM*	x	x	8.2µM*
CC(C)(C)c1ccc(C(=O)NC(=S)NNC(=O)COc2ccccc2)cc1	u	i	16.4µM*	u	u	13µM*
COc1ccc([C@@H](C)NC(=O)CCc2nnc(-c3cc(C)on3)o2)cc1	3.4%	u	u	4.7%	i	-13.5%
